Source: PubChem BioAssay
In the library only some 2.5% were active in any assay of this set; here they are far more common.
LGR2 inh – inhibitors of bursicon-induced LGR2 CRE-luciferase signal, primary screen, cell-based, HEK293, CRE-luciferase reporter, bursicon stimulation | Drosophila bursicon receptor LGR2 (rickets) | AID 720647, 2013 | inhibition, % at 9.99 µM | 380,000 tested, 0.35% active | bursicon-stimulated, 4 h;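 active = drop in luminescence signal, shown as inhibition above about 50% in the replicate tests, limit read from the data, passing the limit was not always enough; inconclusive = probably only some replicates passing the limit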;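 note: agonist challenge used bursicon conditioned medium at about half maximal strength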
LMP1 NFkB inh – EBV LMP1-driven NF-kappaB luciferase reporter inhibitors, primary screen, cell-based, luminescence, single point | LMP1-induced NF-kappaB luciferase reporter cells | inhibition, % at 12.5 µM | 350,000 tested, 0.69% active | AID 504558, 2011; in the data active = inhibition above about 41%; inconclusive = no clear call, values can overlap the other calls;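 note: 0% = neutral control wells and 100% = reference inhibitor control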
EWS-Fli inh – EWS/Fli-driven NR0B1 reporter inhibitors, primary screen, A673 cells, NR0B1 luciferase, luminescence, MLPCN library. AID 651661, 2012. 350,000 tested, 0.67% active. inhibition, % at 12.6 µM. viability-normalised;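 active = mean inhibition of at least 50% after viability correction, with every replicate also passing that limit; inconclusive = mean reaches 50% but only one of two replicates passes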;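 note: firefly luciferase signal divided by Alamar Blue viability fluorescence both relative to DMSO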
TWEAK Fn14 block – inhibitors of TWEAK-Fn14 signaling, primary screen, luciferase reporter cells, uHTS; AID 1159606, 2016; 360,000 tested, 2% active; TWEAK-stimulated Fn14 reporter cells, luciferase luminescence, 8 h; inhibition, % at 10 µM; in the data active = inhibition above about 50%
TROY NFkB inh – inhibitors of TROY-driven NF-kB signaling, primary screen, Q293 LMP1-TROYcd cells, NF-kB luciferase, uHTS; Q293 LMP1-TROYcd NF-kB luciferase reporter, 4 h; inhibition, % at 10 µM; 360,000 tested, 0.98% active;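 active = compounds whose plate-normalised and pattern-corrected inhibition of the luciferase reporter signal at the single screening dose is 50% or more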
* hit, by the source's call; ? = inconclusive; · = not tested or not shown.

SMILES	LGR2 inh	LMP1 NFkB inh	EWS-Fli inh	TWEAK Fn14 block	TROY NFkB inh
COc1ccc(/C=C/C(=O)Nc2sc3c(c2C(=O)NCc2cccnc2)CCCC3)cc1	-13	11	·	53*	6
CCOC(=O)c1cc2c(=O)n3ccccc3nc2n(C)c1=NC(=O)c1c(-c2c(F)cccc2Cl)noc1C	3	-12	2	-16	-16
COc1ccc(-n2ncc(N(C)n3cccc3)c(Cl)c2=O)cc1	-19	-8	·	4	-6
COCC(C)NC(=O)CCS(=O)(=O)c1nc(-c2ccc(OC)cc2)cc(C(F)(F)F)n1 (configuration not stated)	·	-23	·	86*	46
O=C(CN1C(=O)c2ccccc2S1(=O)=O)c1ccc2c(c1)OCCO2	103*	81*	86*	104*	83*
CC(=O)Nc1sc(N/N=C\c2ccccc2Cl)nc1-c1cccs1	-7	-4	-5	67*	16
C[C@@H]1CN([C@H](C)CO)C(=O)c2cccc(NS(=O)(=O)c3ccc(F)cc3)c2O[C@H]1CN(C)S(=O)(=O)c1ccc(F)cc1	-10	·	-4	·	·
CCCCn1c(NS(=O)(=O)c2ccccc2)c(S(=O)(=O)c2ccc(C)cc2)c2nc3ccccc3nc21	·	7	8	32	70*
COc1cccc(CN(C)C[C@@H]2OCc3cn(nn3)CCCC(=O)N([C@H](C)CO)C[C@@H]2C)c1	-13	·	-6	·	·
CCNc1oc(COc2cccc(C)c2)nc1C#N	-48	-21	·	-45	-49
COC(=O)C[C@@H]1CC[C@H]2[C@H](COc3ccc(NC(=O)Nc4cccc(Cl)c4)cc3C(=O)N2C)O1	16	·	?	·	·
O=C(N[C@H]1CC[C@@H](CCNS(=O)(=O)Cc2ccccc2)O[C@@H]1CO)c1ccc2c(c1)OCO2	11	·	-10	·	·
COc1cccc(-c2ccc3n(c2=O)C[C@@H]2[C@@H](CO)[C@H](C(=O)NC4CCCC4)[C@H]3N2C)c1	6	·	2	·	·
C[C@H]1CCCCO[C@@H](CN(C)C)[C@@H](C)CN([C@@H](C)CO)C(=O)c2cc(NS(=O)(=O)c3cccs3)ccc2O1	-13	·	-11	·	·
O=C1c2ccccc2S(=O)(=O)c2cc(N3CCOCC3)ccc21	?	31	9	71*	44
COc1ccc(C2c3[nH]c4ccccc4c3C[C@H]3C(=O)N(c4ccccc4C(=O)N4CCC(C(=O)O)CC4)C(=O)N23)cc1 (some centres not stated)	-4	-7	3	2	-4
CSc1nc(N)c2c3c(sc2n1)COC(C(C)C)C3 (configuration not stated)	·	4	·	6	7
Cc1cc2ncn(CCOc3ccccc3C#N)c2cc1C	-24	-7	·	55*	·
CCN1CC2([N+](=O)[O-])CC=C(OC)C([N+](=O)[O-])(C1)C2 (configuration not stated)	5	-4	·	73*	-18
CC(=O)N(C)C[C@@H]1Oc2cc(-c3cccc(F)c3)ccc2S(=O)(=O)N([C@@H](C)CO)C[C@H]1C	-7	·	14	·	·
Oc1ccc(-c2cc(-c3ccc(O)cc3)nc(-c3ccccc3)n2)cc1	12	-1	19	44	54*
C[C@@H]1CN([C@@H](C)CO)C(=O)c2cccc(NS(=O)(=O)c3cn(C)cn3)c2O[C@@H]1CN(C)Cc1ccc(C(F)(F)F)cc1	6	·	3	·	·
O=C(Nc1ccc(NC(=O)c2ccccc2F)cn1)c1ccco1	35	23	26	53*	23
O=C(Cc1ccccn1)N1CC(=O)N2[C@@H](CO)[C@H](c3ccc(C#CC4CCCCC4)cc3)[C@@H]2C1	-21	·	2	·	·
CCn1c(=O)c2c(cnn2C)c2ccccc21	·	47*	·	58*	43
SMILES	LGR2 inh	LMP1 NFkB inh	EWS-Fli inh	TWEAK Fn14 block	TROY NFkB inh
O=C(CSc1nc2ccccc2o1)Nc1nc2ccc(Br)cc2s1	·	-2	·	-29	5
O=C1/C(=C/c2ccc3c(c2)OCO3)SC(=S)N1CCC(=O)N(CCO)c1ccccc1	9	4	4	39	27
Cc1ccc(-c2nc3cc(NC(=O)C(C)C)ccc3o2)cc1	·	-21	·	61*	53*
NC1(C#Cc2ccc3c(=O)c4ccccc4sc3c2)CCCCC1	·	8	5	81*	49
Cc1nc2cc(-c3ccc(Cl)cc3)nn2c(C)c1CCC(=O)NCc1ccco1	-31	6	57*	45	7
COCC(=O)N1[C@@H](CO)[C@@H](c2ccccc2)C12CN(C(=O)NC1CCCC1)C2	-6	·	-11	·	·
COc1ccc(Nc2oc(COc3ccc(C)cc3)nc2C#N)cc1	·	20	·	69*	-3
O=C(c1cccc(NS(=O)(=O)c2ccccc2)c1)N1CCCC1	5	0	·	-1	5
CC(C)c1nnc(NC(=O)CCS(=O)(=O)c2ccccc2)s1	1	7	-8	-6	4
CC(=O)c1cc(NC(=O)c2ccc(C)cc2)c(=O)oc1/C=C/N(C)C	·	-4	·	0	54*
C/C(=N\Nc1ccc2nncn2n1)c1ccccn1	-1	·	35	-19	-10
CCOC(=O)C1=C(CC)Nc2ccccc2N=C1NC(=O)c1cc(C)on1	-1	4	0	-3	-3
O=C(/C=C1\NC2(CCCC2)Cc2ccccc21)C(=O)N/N=C/c1ccccc1O	-12	44*	7	-40	-29
CCOc1ccc(C(=O)N2CCCC(c3nc(-c4cccs4)no3)C2)cc1 (configuration not stated)	0	-2	-26	63*	64*
Cc1cccc(S(=O)(=O)Nc2nc3ccccc3nc2Nc2ccc3c(c2)OCO3)c1	0	12	6	42	64*
CCn1nc([N+](=O)[O-])c(C(C#N)c2nc3cc(C(F)(F)F)ccc3s2)c(Cl)c1=O (configuration not stated)	6	7	·	-12	65*
OCCC1CN(Cc2cc(F)ccc2-n2cccn2)CCN1C1CCCC1 (configuration not stated)	-12	4	-5	91*	8
Cc1nc(-c2ccc(C(=O)Nc3cccc(Br)c3)cc2)cs1	-30	-25	-6	66*	28
O=c1oc2c(O)c(O)cc3c(=O)oc4c(O)c(O)cc1c4c23	·	-3	·	88*	15
Cc1ccnc(NC(=O)/C=C/c2cccs2)c1	13	18	·	53*	-9
O=C(Nc1ccccc1C(F)(F)F)N1CCC(n2c(=O)[nH]c3ccccc32)CC1	·	14	·	3	·
COc1ccc(S(=O)(=O)N(C)C[C@@H]2OCc3cn(nn3)CCCC(=O)N([C@H](C)CO)C[C@@H]2C)cc1	-1	·	2	·	·
COc1ccc(Cn2c(=O)[nH]c3cc(C(=O)N4CCN(c5ccccc5OC)CC4)ccc3c2=O)cc1	·	2	·	53*	31
O=C(Nc1ccc(OC(F)(F)F)cc1)N1CCc2nc(NCc3cccc(Oc4ccccc4)c3)ncc2C1	-8	·	22	35	33
COc1ccc(C(=O)/C=C/C(=O)N(CC(=O)NC2CCCCC2)Cc2ccc(F)cc2)c(O)c1	·	25	0	85*	89*
CN(C(=O)c1ccco1)c1nc(-c2ccccc2)cs1	-11	-27	-97	-11	-22
